Screening results deposited in PubChem BioAssay by Broad Institute.
Not all results are given here.
aSyn 5UTR act: Activators via SNCA 5'UTR binding, MLPCN. hit rate 7.1% among 300,000. alpha-synuclein 5'UTR reporter, activators screen. activity score, % (tested at 7.5 µM), hits read low; in the data active = activity score below about -60%
* marks the source's active call; other numbers are inactive results.

SMILES	aSyn 5UTR act
O=[N+]([O-])c1ccc(NC(=S)N/C(=N/CS(=O)(=O)c2ccccc2)c2ccccc2)cc1	-92*
O=c1oc2ccccc2n1CCCOc1ccccc1	-73*
Cc1csc(NC(=O)c2oc3ccccc3c2C)n1	-68*
CC(C)C[C@H]1CN=C(Nc2ccccc2)N1CCCC1CCCCC1	-69*
O=C(CSc1ncnc2sc3c(c12)CCCC3)c1ccccc1	-77*
CCOc1ccc(C(=O)NC(=S)Nc2cccc(S(=O)(=O)NC3=NCCC3)c2)cc1	111
Oc1ccc(/C=N/Nc2nccnc2Cl)c(O)c1	88
COc1ccc(CNC(=S)N/N=C(/C)c2ccccc2)cc1	-107*
Cc1ccc(NC(=O)c2cccnc2)c([N+](=O)[O-])c1	-63*
Cc1ccc(C(=O)NC(C)C2CC3CCC2C3)c(C)c1 (stereo unspecified)	-102*
O=c1c2c(nc3cc(-c4ccccc4Cl)[nH]n13)CCS2	-149*
CCN1/C(=C\C(=S)Nc2ccccc2)Sc2ccccc21	-144*
Cn1cccc1C(=O)C(=O)Nc1ccc(Cl)cc1	-119*
c1ccc(-c2ccc3c(n2)CCCO3)cc1	-113*
CC(/C=N\NC(=O)CN1CCN(Cc2ccccc2)CC1)=C\c1ccco1	-94*
CCOC(=O)c1ccc(NC(=O)/C=C/c2cccs2)cc1	-251*
COc1ccc(NC(=O)Nc2cc(C)ccc2F)cc1	-164*
CCOC(=O)C1CCCCN1C(=O)CCc1c(C)nc2ncnn2c1C (stereo unspecified)	61
C=C(C)COc1ccc(-c2[nH]ncc2-c2ccc(Br)cc2)c(O)c1	91
COc1ccc2nc(SCC(C)=O)c(C#N)cc2c1	-70*
CC#CC(=O)N1CCC(C(=O)Nc2ccc(Oc3ccccc3)nc2)CC1	-175*
CCCCOC(=O)c1ccc(NC(=O)c2c(Cl)ccc(Cl)c2OC)cc1	-66*
Cn1nc([N+](=O)[O-])nc1Sc1nnc(-c2ccccc2)o1	92
CCOc1cccc(-c2nc3cc(C)ccc3o2)c1	-153*
O=C1C(Cl)=C(Nc2ccc3cn[nH]c3c2)C(=O)c2ccccc21	100
SMILES	aSyn 5UTR act
CCCc1ccc(Oc2cc(C)nc(N3CCOCC3)n2)cc1	-63*
O=C(CSc1ncnc2ccccc12)c1ccc2c(c1)OCCO2	-346*
C/C(=N\NC(=O)c1ccco1)c1ccc(NC(=O)c2cccs2)cc1	-106*
CCCCSc1nnc(-c2ccc(OC)cc2)n1C	-133*
COc1cccc(NC(=O)NC2(C(F)(F)F)Oc3ccccc3O2)c1	-77*
O=C(NCc1cccnc1)NC1(C(F)(F)F)Oc2ccccc2O1	-66*
Cc1csc(NC(=O)c2ccc(Br)s2)n1	-102*
O=C(Cn1cnc2ccccc2c1=O)Nc1ccc2c(c1)OCO2	-120*
C=CCn1c(SCc2ccc(C#N)cc2)nnc1-c1cccc(OC)c1	58
COc1ccc(C(=O)Nc2cccc(-c3ccc(N4CCOCC4)nn3)c2)cc1	-69*
Cc1ccccc1C(=O)Oc1ccc(-c2csnn2)cc1	-68*
Fc1ccccc1Nc1nc2ccccc2n2nnnc12	-146*
Cc1ccc2nc(-c3cc(-c4ccccc4)no3)cn2c1	86
O=C(c1cc(Br)c(Br)s1)N1CCN(c2ccccn2)CC1	-65*
O=C(Nc1cccs1)Nc1ccccc1Br	-89*
Cc1cc(C)nc(SC/C=C/c2ccccc2)n1	-89*
Cc1c(C(=O)c2ccccc2)oc2ccc3ccccc3c12	-116*
CCc1cccc2c(=O)c(C(=O)N3CCCCCC3)c[nH]c12	-78*
CC(=O)c1ccc(NC(=O)[C@@H]2CCCN2C(=O)OC(C)(C)C)cc1	-94*
COc1ccc(N2C(=S)N(C(=O)c3ccccc3)C(=Nc3ccccc3)C2=Nc2ccccc2)cc1	-120*
Cn1ccc(NC(=O)Nc2ccc(Cl)cc2Cl)n1	-112*
CSc1ccc(C2Nc3ccccc3-c3cc(C)nn32)cc1 (stereo unspecified)	-101*
O=C(Nc1cccc(-c2cnc3ccccc3n2)c1)c1ccco1	-80*
Nc1ccc(C(=O)Nc2ccc(NC(=O)c3ccco3)c(O)c2)cc1	-82*
CC(=O)Nc1cccc(Oc2nc(-c3ccccn3)nc3ccccc23)c1	-129*
SMILES	aSyn 5UTR act
CC1CN/C(=C\C(=O)c2ccccc2)C(=O)N1 (stereo unspecified)	-110*
Cc1ccc(NC(=O)c2ocnc2C)cc1Cl	-240*
NS(=O)(=O)c1ccc(N/N=C/C=C/c2ccccc2[N+](=O)[O-])cc1	-177*
CCCC(=O)N1c2ccccc2C(=C2SC(C(=O)OC)=C(C(=O)OC)S2)C(=S)C1(C)C	-88*
Oc1cccc(C(Nc2nccs2)c2ccc3cccnc3c2O)c1 (stereo unspecified)	132
COc1ccccc1-c1ccc(SCc2ccccc2F)nn1	-74*
O=C(CCNc1ccccc1)c1ccc2c(c1)OCO2	-193*
C/C(=N/NC(=O)c1ccc2c(c1)OCO2)c1ccc(NC(=O)C(F)(F)F)cc1	-127*
O=[N+]([O-])c1ccc(CSc2nc3ccccc3o2)cc1	-133*
O=C(/C=C/c1cc2ccccc2o1)c1ccccc1O	-161*
CC(C)c1ccc(N=C2N=C(N)c3ccccc32)cc1	-132*
O=C1C(C=NCc2cccnc2)=C(O)c2ccccc21	-186*
Cc1ccc(CNc2nc(Cl)c(C#N)s2)cc1	-146*
O=C(NCCc1ccccc1)c1ccc2c(c1)OCCO2	106
COc1ccc(OCc2cc(C(=O)N3CCN(CC4CC4)CC3)no2)c(Cl)c1	-87*
Cc1ccc(Cl)cc1Nc1nc(-c2sc(NC(=O)c3ccccc3)nc2C)cs1	-94*
CC(=O)c1cc2c(cc1NC(=O)CSc1nc3ccccc3o1)OCO2	-154*
COc1cc(C2C=C(Nc3ccccc3)C(=O)N2c2ccccc2)ccc1O (stereo unspecified)	-72*
Cc1occc1C(=O)Nc1ccc2c(c1)CCC2	-188*
CCCC1c2ccc(C)n2CCN1C(=O)Nc1ccccc1Cl (stereo unspecified)	-120*
Cc1occc1C(=O)NNC(=O)c1ccccc1C(=O)O	-74*
CCC(=O)NC(c1ccc(C)cc1)c1cc([N+](=O)[O-])c2cccnc2c1O (stereo unspecified)	64
O=C(Nc1cccc2nsnc12)c1ccc2c(c1)OCCO2	-213*
C/C(=N/OCC(=O)Nc1ccccc1)c1cccs1	-131*
Cc1ccc2cc(CCNC(=O)c3ccco3)c(=O)[nH]c2c1	-143*
SMILES	aSyn 5UTR act
CCCCCCCCCn1ccc(=N)cc1	82
CSc1ccccc1OCc1cc(C(=O)N(C)Cc2nonc2C)no1	-119*
CCS(=O)(=O)N1N=C(c2cccs2)CC1c1cc2cc(C)ccc2nc1Cl (stereo unspecified)	-67*
Nc1cc2nn(-c3ccccc3)nc2cc1Cl	-157*
CCCCNC(=O)c1cc(-c2ccc(OC)cc2)on1	-144*
O=C(/C=C/c1ccco1)Nc1ccc2nc3n(c(=O)c2c1)CCCC3	-176*
CC(/C=C/c1ccco1)=N/NC(=O)OC(C)(C)C	-129*
Cc1cccc(N/N=C2/COC(C)(C)CC2=O)c1	-101*
COc1ccccc1C(=O)Nc1nc(-c2cccs2)c(NC(C)=O)s1	-128*
Cc1ccccc1C(=O)NC1CCCCCCC1	-148*
COc1cc2c(cc1OC)CN(c1ccc(F)cc1[N+](=O)[O-])CC2	-79*
Cc1ccc(/C=N/Nc2nnc(Cl)c3ccccc23)cc1	-157*
O=C(CSCc1ccccc1Cl)Nc1ccc2c(c1)OCCO2	-152*
O=C(NN/C(=N/S(=O)(=O)c1ccc(Cl)cc1)c1ccccc1)c1ccc(O)cc1	-112*
